Laboratory results from PubChem BioAssay (NCATS).
Results filed as inconclusive are left out. Unmarked numbers belong to inactive results. Active and inactive are the calls of the source. The call rests on the fitted dose curve; in most records, active means well fitted inhibition curve with a large enough effect; inconclusive means small, poorly fitted or top-dose-only effect; inactive means flat fitted curve, though single readings scatter.

tested on: HB3; assay: qHTS profiling for inhibitors of Plasmodium falciparum proliferation (AID 504749); further: nearly all actives have a fitted effect of over 60% in size;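 on activity, negative = inhibition: 0% = DMSO vehicle and full inhibition = artemisinin control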; settings: P. falciparum in erythrocytes, SYBR Green DNA, 72 h; series mostly up to 28.7 µM; activity, negative = inhibition: at the top concentration
How it was run: (§1)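 Three-day growth assay of blood-stage parasites in erythrocytes (0.3% parasitemia, 2.5% hematocrit) at 37 C, 5% CO2, quantified by SYBR Green DNA staining after overnight detergent lysis.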
Potency means the concentration at half of the fitted maximal effect.

| SMILES | Potency | activity, negative = inhibition |
| --- | --- | --- |
| C=C1C(=CC=C2CCC[C@@]3(C)[C@@H]2CC[C@H]3[C@H](C)CCCC(C)C)C[C@@H](O)C[C@@H]1O | 12.6 µM (active) | – |
| O=C(COc1ccc(Cl)cc1)OCCNC12CC3CC(CC(C3)C1)C2 | – | 9.46% |
| CCOC(=O)C1=C(C)NC(C)=C(C(=O)OCC)C1c1ccccc1C=CC(=O)OC(C)(C)C | 12.6 µM (active) | – |
| CN=C(NC#N)Nc1ccc(C2=NNC(=O)C[C@@H]2C)cc1 | – | 6.22% |
| CCCCCCCC(=O)O | – | 8.43% |
| CCCCC(=O)O[C@]1(C(=O)CO)[C@H](C)C[C@H]2[C@@H]3CCC4=CC(=O)C=C[C@]4(C)[C@@]3(F)[C@@H](O)C[C@@]21C | – | -29.2% |
| CCCCCC(CC)COC(=O)CC(C(=O)OCC(CC)CCCC)S(=O)(=O)O (centres undefined) | – | -1.5% |
| CCOC(=O)C1=CC2(CC)CCCN3CCc4c(n1c1ccccc41)C32 (centres undefined) | 12.6 µM (active) | – |
| O=C(O)CCC(=O)C(=O)O | – | 2.81% |
| O=C(O)c1cc(=O)c2c3nc4ccccc4oc-3cc(=O)c2[nH]1 | 12.6 µM (active) | – |
| CC(Cc1ccc(O)c(O)c1)C(C)Cc1ccc(O)c(O)c1 (centres undefined) | – | -18.1% |
| C#C[C@]1(O)CC[C@H]2[C@@H]3CCC4=CCCC[C@@H]4[C@H]3C(=C)C[C@@]21CC | – | 13% |
| CCN(CC)CCOc1ccc(-c2nc3cc(Cl)ccc3s2)cc1 | – | -22% |
| COC(=O)C1=C(C#N)NC(C)=C(C(=O)OC(C)C)C1c1cccc([N+](=O)[O-])c1 (centres undefined) | 10 µM (active) | – |
| CN(C)CCCN1c2ccccc2C(C)(C)c2ccccc21 | – | -3.08% |
| IC(I)I | – | -3.95% |
| COC(=O)[C@H]1[C@H]2CC3c4[nH]c5ccccc5c4CCN3C[C@@H]2CC[C@@H]1O (some centres undefined) | – | 5.03% |
| O=S(=O)(O)c1cc(O)c2c(N=Nc3ccc(Nc4ccccc4)c4c(S(=O)(=O)O)cccc34)cc(S(=O)(=O)O)cc2c1 | – | -22.1% |
| NC(=O)c1ncn(C2OC(CO)C(O)C2O)n1 (centres undefined) | – | -2.52% |

tested on: ICS; assay: as above; settings: P. falciparum in erythrocytes, SYBR Green DNA, 72 h; series mostly up to 28.7 µM; activity, negative = inhibition: at the top concentration
How it was run: as §1

| SMILES | Potency | activity, negative = inhibition |
| --- | --- | --- |
| C=C1C(=CC=C2CCC[C@@]3(C)[C@@H]2CC[C@H]3[C@H](C)CCCC(C)C)C[C@@H](O)C[C@@H]1O | 12.6 µM (active) | – |
| O=C(COc1ccc(Cl)cc1)OCCNC12CC3CC(CC(C3)C1)C2 | – | -16.8% |
| CCOC(=O)C1=C(C)NC(C)=C(C(=O)OCC)C1c1ccccc1C=CC(=O)OC(C)(C)C | 4.47 µM (active) | – |
| CN=C(NC#N)Nc1ccc(C2=NNC(=O)C[C@@H]2C)cc1 | – | 0.826% |
| CCCCCCCC(=O)O | – | -2.79% |
| CC(=O)Oc1cc(C)c(OC(C)=O)c2ccccc12 | 6.31 µM (active) | – |
| O=CCCCC=O | 7.08 µM (active) | – |
| CCCCCC(CC)COC(=O)CC(C(=O)OCC(CC)CCCC)S(=O)(=O)O (centres undefined) | – | -17.7% |
| O=C1CSC2(CCN(CCCN3c4ccccc4Sc4ccc(Cl)cc43)CC2)N1 | 12.6 µM (active) | – |
| CCCCCCOc1ccc(C(=N)N(CCCC)CCCC)c2ccccc12 | 2.82 µM (active) | – |
| CCOC(=O)C1=CC2(CC)CCCN3CCc4c(n1c1ccccc41)C32 (centres undefined) | 10 µM (active) | – |
| O=C(O)CCC(=O)C(=O)O | – | 5.16% |
| O=C(O)c1cc(=O)c2c3nc4ccccc4oc-3cc(=O)c2[nH]1 | 0.891 µM (active) | – |
| O=C(Nc1cccc(C(F)(F)F)c1)c1cc(Br)cc(Br)c1O | 8.91 µM (active) | – |
| CC(Cc1ccc(O)c(O)c1)C(C)Cc1ccc(O)c(O)c1 (centres undefined) | 10 µM (active) | – |
| C#C[C@]1(O)CC[C@H]2[C@@H]3CCC4=CCCC[C@@H]4[C@H]3C(=C)C[C@@]21CC | 10 µM (active) | – |
| COC(=O)C1=C(C#N)NC(C)=C(C(=O)OC(C)C)C1c1cccc([N+](=O)[O-])c1 (centres undefined) | 7.94 µM (active) | – |
| IC(I)I | – | 6.21% |
| CC1=C(/C=C/C(C)=C/C=C/C(C)=C/CO)C(C)(C)CCC1 | 7.08 µM (active) | – |
| COC(=O)[C@H]1[C@H]2CC3c4[nH]c5ccccc5c4CCN3C[C@@H]2CC[C@@H]1O (some centres undefined) | – | -2.5% |
| NC(=O)c1ncn(C2OC(CO)C(O)C2O)n1 (centres undefined) | – | -20.9% |
| CC[C@@]1(O)C(=O)OCc2c1cc1n(c2=O)Cc2cc3c([N+](=O)[O-])cccc3nc2-1 | 5.01 µM (active) | – |
| Clc1cc(Cl)c(OCC#CI)cc1Cl | 7.94 µM (active) | – |
| COc1cc(-c2ccc(-[n+]3nc(-c4ccccc4)nn3-c3ccc([N+](=O)[O-])cc3)c(OC)c2)ccc1-[n+]1nc(-c2ccccc2)nn1-c1ccc([N+](=O)[O-])cc1 | 8.91 µM (active) | – |

tested on: JCK; assay: as above; settings: P. falciparum in erythrocytes, SYBR Green DNA, 72 h; series mostly up to 28.7 µM; activity, negative = inhibition: at the top concentration
How it was run: as §1

| SMILES | activity, negative = inhibition | Potency |
| --- | --- | --- |
| C=C1C(=CC=C2CCC[C@@]3(C)[C@@H]2CC[C@H]3[C@H](C)CCCC(C)C)C[C@@H](O)C[C@@H]1O | 0.557% | – |
| O=C(COc1ccc(Cl)cc1)OCCNC12CC3CC(CC(C3)C1)C2 | 6.89% | – |
| CCOC(=O)C1=C(C)NC(C)=C(C(=O)OCC)C1c1ccccc1C=CC(=O)OC(C)(C)C | 8.66% | – |
| CN=C(NC#N)Nc1ccc(C2=NNC(=O)C[C@@H]2C)cc1 | 7.4% | – |
| CCCCCCCC(=O)O | 4.89% | – |
| O=CCCCC=O | 2.46% | – |
| CCCCC(=O)O[C@]1(C(=O)CO)[C@H](C)C[C@H]2[C@@H]3CCC4=CC(=O)C=C[C@]4(C)[C@@]3(F)[C@@H](O)C[C@@]21C | -9.61% | – |
| CCCCCC(CC)COC(=O)CC(C(=O)OCC(CC)CCCC)S(=O)(=O)O (centres undefined) | 10.7% | – |
| O=C1CSC2(CCN(CCCN3c4ccccc4Sc4ccc(Cl)cc43)CC2)N1 | -20.7% | – |
| O=C(O)CCC(=O)C(=O)O | -10.4% | – |
| O=C(O)c1cc(=O)c2c3nc4ccccc4oc-3cc(=O)c2[nH]1 | -4.56% | – |
| O=C(Nc1cccc(C(F)(F)F)c1)c1cc(Br)cc(Br)c1O | – | 10 µM (active) |
| CC(Cc1ccc(O)c(O)c1)C(C)Cc1ccc(O)c(O)c1 (centres undefined) | -5.79% | – |
| C#C[C@]1(O)CC[C@H]2[C@@H]3CCC4=CCCC[C@@H]4[C@H]3C(=C)C[C@@]21CC | 3.02% | – |
| CCN(CC)CCOc1ccc(-c2nc3cc(Cl)ccc3s2)cc1 | -5.59% | – |
| CN(C)CCCN1c2ccccc2C(C)(C)c2ccccc21 | -12.6% | – |
| IC(I)I | -0.394% | – |
| CC1=C(/C=C/C(C)=C/C=C/C(C)=C/CO)C(C)(C)CCC1 | -22.6% | – |
| COC(=O)[C@H]1[C@H]2CC3c4[nH]c5ccccc5c4CCN3C[C@@H]2CC[C@@H]1O (some centres undefined) | 2.31% | – |
| O=S(=O)(O)c1cc(O)c2c(N=Nc3ccc(Nc4ccccc4)c4c(S(=O)(=O)O)cccc34)cc(S(=O)(=O)O)cc2c1 | -5.79% | – |
| NC(=O)c1ncn(C2OC(CO)C(O)C2O)n1 (centres undefined) | 9.37% | – |
